# Laboratory results as given in PubChem BioAssay (EPA / NIEHS).
# Activity calls are given as the source filed them. The calls were made as follows: active = hit-call score of the fitted dose curve at least 0.9, where 1 is the maximum; inactive = score below 0.9.
# Tests used:
# Conditions in all cases: mRNA level, 48 h; actives raise or lower the signal
# [1] = read-out: Cytochrome P450 3A4 (Homo sapiens) (UniProt P08684); test: LTEA_HepaRG_CYP3A4: Life Technologies and Expression Analysis (LTEA) Assay for CYP3A4 using HepaRG (AID 2283487)
# Summary of the method: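 Differentiated HepaRG cells, plated 48 h, then dosed 48 h in serum-free induction medium with 0.5% DMSO, 8 half-log concentrations up to 100 uM, duplicate. CYP3A4 mRNA by qRT-PCR, normalized to ACTB/GAPDH/POLR2A; bidirectional fit versus DMSO.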
# [2] = read-out: DNA damage-inducible transcript 3 (DDIT3), DDIT3 (gene 1649); test: LTEA_HepaRG_DDIT3: Life Technologies and Expression Analysis (LTEA) Assay for DNA damage-inducible transcript 3 (DDIT3) using HepaRG (AID 2283488)
# Summary of the method: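 qRT-PCR readout (Fluidigm TaqMan), housekeeping-normalized to ACTB, GAPDH, POLR2A. HepaRG cells, 48 h exposure, 8-point half-log series from 100 uM in 0.5% DMSO, duplicates. Gain or loss of signal fitted against DMSO baseline.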
# [3] = read-out: Pro-epidermal growth factor (Homo sapiens) (UniProt P01133); test: LTEA_HepaRG_EGF: Life Technologies and Expression Analysis (LTEA) Assay for Epidermal growth factor (EGF) using HepaRG (AID 2283489)
# Summary of the method: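 EGF expression changes in human HepaRG cells are scored by bidirectional fitting relative to 0.5% DMSO controls. Chemicals are tested at eight half-log concentrations up to 100 uM for 48 h in serum-free induction medium.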
# [4] = read-out: Early growth response protein 1 (EGR1) transcription factor, EGR1 (gene 1958); test: LTEA_HepaRG_EGR1: Life Technologies and Expression Analysis (LTEA) Assay for Early growth response protein 1 (EGR1) transcription factor using HepaRG (AID 2283490)
# Summary of the method: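 EGR1 transcript levels quantified by qRT-PCR (Fluidigm arrays) against three housekeeping genes after 48 h chemical exposure of HepaRG cells. Eight-point half-log series topping at 100 uM, 0.5% DMSO vehicle, analyzed for gain or loss.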
# [5] = read-out: Ezrin (EZR), EZR (gene 7430); test: LTEA_HepaRG_EZR: Life Technologies and Expression Analysis (LTEA) Assay for Ezrin (EZR) using HepaRG (AID 2283491)
# Summary of the method: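 EZR transcript levels came from Fluidigm qRT-PCR and were normalized to three housekeeping genes after 48 h chemical exposure of HepaRG cells. Dosing used an 8-point half-log series with a 100 uM top concentration in 0.5% DMSO, tested in duplicate; both directions were fitted versus vehicle.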
# [6] = read-out: Cytochrome P450 3A7 (Homo sapiens) (UniProt P24462); test: LTEA_HepaRG_CYP3A7: Life Technologies and Expression Analysis (LTEA) Assay for CYP3A7 using HepaRG (AID 2283492)
# Summary of the method: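 Cells were thawed, plated, cultured 48 h, then treated for a further 48 h with chemicals (eight-point half-log series from 100 uM, 0.5% DMSO). RNA was isolated and CYP3A7 expression quantified by qRT-PCR normalised to ACTB, GAPDH and POLR2A.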
# [7] = read-out: Fatty Acid-Binding Protein 1 (FABP1), FABP1 (gene 2168); test: LTEA_HepaRG_FABP1: Life Technologies and Expression Analysis (LTEA) Assay for Fatty Acid-Binding Protein 1 (FABP1) using HepaRG (AID 2283494)
# Summary of the method: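 FABP1 expression by TaqMan qRT-PCR, normalised to three housekeeping genes, in HepaRG cells after 48 h chemical treatment. Eight-point half-log series topping at 100 uM in 0.5% DMSO, duplicates; gain or loss fitted relative to vehicle.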
# [8] = read-out: Cytochrome P450 4A22 (Homo sapiens) (UniProt Q5TCH4); test: LTEA_HepaRG_CYP4A22: Life Technologies and Expression Analysis (LTEA) Assay for Cytochrome P450 4A22 (CYP4A22) using HepaRG (AID 2283495)
# Summary of the method: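 Cryopreserved HepaRG cells, plated and cultured 48 h, then switched to serum-free induction medium and treated 48 h (duplicates, up to 100 uM, half-log steps, 0.5% DMSO). Expression change of CYP4A22 was fitted bidirectionally against vehicle.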
# [9] = read-out: Cytochrome P450 7A1 (Homo sapiens) (UniProt P22680); test: LTEA_HepaRG_CYP7A1: Life Technologies and Expression Analysis (LTEA) Assay for Cytochrome P450 7A1 (CYP7A1) using HepaRG (AID 2283496)
# Summary of the method: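 Using 0.5% DMSO as vehicle and baseline, chemicals were tested in duplicate over an 8-point range from 100 uM on HepaRG cells for 48 h; qRT-PCR signals were normalised to ACTB, GAPDH and POLR2A.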
# [10] = read-out: Glutathione S-Transferase (GSTA2), GSTA2 (gene 2939); test: LTEA_HepaRG_GSTA2: Life Technologies and Expression Analysis (LTEA) Assay for Glutathione S-Transferase (GSTA2) using HepaRG (AID 2283497)
# Summary of the method: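 GSTA2 transcript levels came from Fluidigm TaqMan qRT-PCR normalized to three housekeeping genes, fitted in both directions against DMSO. HepaRG cultures received chemicals for 48 h in serum-free induction medium (0.5% DMSO), 8 half-log concentrations up to 100 uM, duplicate.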
# [11] = read-out: Glutamate-cysteine ligase catalytic (GCLC), GCLC (gene 2729); test: LTEA_HepaRG_GCLC: Life Technologies and Expression Analysis (LTEA) Assay for Glutamate-cysteine ligase catalytic (GCLC) using HepaRG (AID 2283498)
# Summary of the method: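 Expression by TaqMan qRT-PCR, normalized to three housekeeping genes (ACTB, GAPDH, POLR2A), with up- or down-regulation fitted against DMSO. HepaRG cells dosed in duplicate for 48 h with 8 half-log concentrations up to 100 uM, vehicle 0.5% DMSO.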
# [12] = read-out: Glutamate-cysteine ligase regulatory (GCLM), GCLM (gene 2730); test: LTEA_HepaRG_GCLM: Life Technologies and Expression Analysis (LTEA) Assay for Glutamate-cysteine ligase regulatory (GCLM) using HepaRG (AID 2283500)
# Summary of the method: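 HepaRG, 48 h dosing, 100 uM top, half-log x8, 0.5% DMSO vehicle. Readout: GCLM mRNA by TaqMan qRT-PCR, housekeeping-normalized (ACTB/GAPDH/POLR2A). Curves fit bidirectionally vs DMSO baseline.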
# [13] = read-out: Glutathione S-transferase M3 (GSTM3), GSTM3 (gene 2947); test: LTEA_HepaRG_GSTM3: Life Technologies and Expression Analysis (LTEA) Assay for Glutathione S-transferase M3 (GSTM3) using HepaRG (AID 2283501)
# Summary of the method: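 Changes in GSTM3 expression, an oxidative-stress marker, were scored by bidirectional curve fitting against 0.5% DMSO vehicle. Human HepaRG cultures received chemicals for 48 h in duplicate, highest concentration 100 uM with half-log dilutions.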
# [14] = read-out: Heat shock 70 kDa protein 1 (HSPA1A), gene 3303; test: LTEA_HepaRG_HSPA1A: Life Technologies and Expression Analysis (LTEA) Assay for Heat shock 70 kDa protein 1 (HSPA1A) using HepaRG (AID 2283502)
# Summary of the method: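 HepaRG, 48 h exposure, 8-pt half-log CRC from 100 uM in 0.5% DMSO, duplicates. Readout: TaqMan qRT-PCR of HSPA1A mRNA, housekeeping-normalized (ACTB/GAPDH/POLR2A). Bidirectional fit vs 0.5% DMSO baseline.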
# [15] = read-out: Hypoxia-inducible factor 1-alpha (Homo sapiens) (UniProt Q16665); test: LTEA_HepaRG_HIF1A: Life Technologies and Expression Analysis (LTEA) Assay for Hypoxia-inducible factor 1 (HIF1A) Trancription factor using HepaRG (AID 2283503)
# Summary of the method: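 Gain- or loss-of-signal HIF1A mRNA changes are fitted against a DMSO baseline. HepaRG cultures receive eight concentrations, highest 100 uM, for 48 h in serum-free induction medium with 0.5% DMSO.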
# [16] = read-out: 3-Hydroxy-3-Methylglutaryl-CoA Synthase 2 (HMGCS2), HMGCS2 (gene 3158); test: LTEA_HepaRG_HMGCS2: Life Technologies and Expression Analysis (LTEA) Assay for 3-Hydroxy-3-Methylglutaryl-CoA Synthase 2 (HMGCS2) using HepaRG (AID 2283504)
# Summary of the method: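 Expression of HMGCS2 in human HepaRG liver cells is measured by qRT-PCR 48 h after dosing (highest 100 uM, half-log series, 0.5% DMSO). Values come from bidirectional concentration-response fitting with DMSO as baseline.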
# HGF (gene 3082) = test: LTEA_HepaRG_HGF: Life Technologies and Expression Analysis (LTEA) Assay for Hepatocyte Growth Facto (HGF) using HepaRG (AID 2283505)
# Summary of the method: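 Gain or loss of HGF mRNA in human HepaRG liver cells after 48 h chemical exposure; eight concentrations up to 100 uM with 0.5% DMSO vehicle, quantified by TaqMan qRT-PCR.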
# [17] = read-out: Insulin Like Growth Factor 1 (IGF1), IGF1 (gene 3479); test: LTEA_HepaRG_IGF1: Life Technologies and Expression Analysis (LTEA) Assay for Insulin Like Growth Factor 1 (IGF1) using HepaRG (AID 2283506)
# Summary of the method: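 qRT-PCR readout of IGF1 mRNA, normalized to three housekeeping genes, after 48 h chemical exposure of HepaRG cells. Concentrations: 8-point half-log series, top 100 uM, 0.5% DMSO vehicle. Gain or loss fitted against DMSO baseline.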
# CYP3A5 (gene 1577) = test: LTEA_HepaRG_CYP3A5: Life Technologies and Expression Analysis (LTEA) Assay for CYP3A5 using HepaRG (AID 2283493)
# Summary of the method: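 qRT-PCR read-out: CYP3A5 transcript in HepaRG lysates, housekeeping-normalized (ACTB/GAPDH/POLR2A), fitted bidirectionally against 0.5% DMSO baseline. Exposure 48 h, eight half-log concentrations up to 100 uM, duplicates.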
# [18] = read-out: growth arrest and DNA damage 45 (GADD45G), GADD45G (gene 10912); test: LTEA_HepaRG_GADD45G: Life Technologies and Expression Analysis (LTEA) Assay for growth arrest and DNA damage 45 (GADD45G) using HepaRG (AID 2283499)
# Summary of the method: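 Human hepatic HepaRG line treated 48 h with chemicals (eight concentrations, half-log steps from 100 uM); transcript induction or repression of GADD45G scored by qRT-PCR versus DMSO vehicle.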
# Sequence of Cytochrome P450 3A4 (Homo sapiens) (P08684 whole entry, looked up): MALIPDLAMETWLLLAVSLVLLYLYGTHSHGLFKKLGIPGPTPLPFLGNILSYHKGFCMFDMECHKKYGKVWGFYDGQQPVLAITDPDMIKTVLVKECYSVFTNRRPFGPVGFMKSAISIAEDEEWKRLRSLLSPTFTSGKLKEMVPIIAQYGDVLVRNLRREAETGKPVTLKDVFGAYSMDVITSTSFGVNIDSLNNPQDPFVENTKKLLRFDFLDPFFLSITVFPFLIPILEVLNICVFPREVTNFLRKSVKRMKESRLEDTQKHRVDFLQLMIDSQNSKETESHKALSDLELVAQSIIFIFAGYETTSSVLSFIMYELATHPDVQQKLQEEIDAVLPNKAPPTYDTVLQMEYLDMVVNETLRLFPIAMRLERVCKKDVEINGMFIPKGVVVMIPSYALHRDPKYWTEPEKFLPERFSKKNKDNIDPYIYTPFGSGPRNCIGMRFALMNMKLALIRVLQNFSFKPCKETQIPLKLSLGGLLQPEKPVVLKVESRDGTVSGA
# Sequence of Hypoxia-inducible factor 1-alpha (Homo sapiens) (Q16665 whole entry, looked up): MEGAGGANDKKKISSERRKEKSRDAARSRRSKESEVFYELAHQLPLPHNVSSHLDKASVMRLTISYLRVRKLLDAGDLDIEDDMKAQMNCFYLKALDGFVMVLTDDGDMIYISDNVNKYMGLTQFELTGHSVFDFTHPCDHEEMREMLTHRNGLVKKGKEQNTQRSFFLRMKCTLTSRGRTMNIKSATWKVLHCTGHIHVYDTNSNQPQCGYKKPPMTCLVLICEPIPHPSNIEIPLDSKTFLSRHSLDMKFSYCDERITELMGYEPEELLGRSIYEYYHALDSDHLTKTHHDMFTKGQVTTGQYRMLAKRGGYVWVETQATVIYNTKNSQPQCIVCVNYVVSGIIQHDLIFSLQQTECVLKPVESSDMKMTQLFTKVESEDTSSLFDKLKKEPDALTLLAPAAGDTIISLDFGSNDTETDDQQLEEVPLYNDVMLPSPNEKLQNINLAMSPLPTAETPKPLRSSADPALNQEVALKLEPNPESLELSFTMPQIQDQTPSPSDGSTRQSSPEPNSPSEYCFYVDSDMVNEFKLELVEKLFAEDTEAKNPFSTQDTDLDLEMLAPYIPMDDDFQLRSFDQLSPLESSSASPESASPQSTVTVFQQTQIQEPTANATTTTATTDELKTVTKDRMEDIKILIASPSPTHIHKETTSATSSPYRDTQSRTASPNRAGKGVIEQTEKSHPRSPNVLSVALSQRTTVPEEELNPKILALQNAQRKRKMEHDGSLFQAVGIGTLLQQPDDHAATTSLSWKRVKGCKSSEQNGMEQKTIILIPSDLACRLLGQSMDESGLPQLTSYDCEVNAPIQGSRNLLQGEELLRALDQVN
# Sequence of Cytochrome P450 3A7 (Homo sapiens) (P24462 whole entry, looked up): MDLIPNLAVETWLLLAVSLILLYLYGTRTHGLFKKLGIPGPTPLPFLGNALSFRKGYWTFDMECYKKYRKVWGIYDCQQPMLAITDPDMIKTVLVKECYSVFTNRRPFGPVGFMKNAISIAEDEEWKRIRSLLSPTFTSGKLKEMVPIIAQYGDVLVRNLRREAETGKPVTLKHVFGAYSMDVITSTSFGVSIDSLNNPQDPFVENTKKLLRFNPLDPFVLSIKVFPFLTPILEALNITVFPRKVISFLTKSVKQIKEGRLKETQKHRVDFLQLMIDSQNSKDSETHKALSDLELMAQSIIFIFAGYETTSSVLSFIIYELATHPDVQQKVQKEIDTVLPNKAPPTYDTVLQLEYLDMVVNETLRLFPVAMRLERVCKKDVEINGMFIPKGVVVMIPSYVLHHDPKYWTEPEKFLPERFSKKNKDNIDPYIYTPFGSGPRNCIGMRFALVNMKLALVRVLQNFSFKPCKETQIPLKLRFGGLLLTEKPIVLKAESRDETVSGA
structure (smiles),measurement,setting,value
Clc1ccc(C(Cl)(Cl)Cl)cc1,outcome,[1],inactive
same,outcome,[2],inactive
same,outcome,[3],inactive
same,outcome,[4],inactive
same,outcome,[5],inactive
same,outcome,[6],inactive
same,outcome,[7],inactive
same,outcome,[8],inactive
same,outcome,[9],inactive
same,outcome,[10],inactive
same,outcome,[11],inactive
same,outcome,[12],inactive
same,outcome,[13],inactive
same,outcome,[14],inactive
same,outcome,[15],inactive
same,outcome,[16],inactive
same,outcome,HGF (gene 3082),inactive
same,outcome,[17],inactive
O=C(O)C(F)(F)C(F)(F)C(F)(F)C(F)(F)C(F)(F)C(F)(F)C(F)(F)C(F)(F)C(F)(F)F,AC50,[1],75.8 µM (active)
same,AC50,[2],17 µM (active)
same,AC50,[3],76.1 µM (active)
same,AC50,[5],11.5 µM (active)
same,AC50,[6],80.3 µM (active)
same,AC50,CYP3A5 (gene 1577),94.1 µM (active)
same,AC50,[7],33.7 µM (active)
same,AC50,[8],79.7 µM (active)
same,AC50,[9],27.6 µM (active)
same,AC50,[10],35.5 µM (active)
same,AC50,[11],85.4 µM (active)
same,AC50,[18],19.4 µM (active)
same,outcome,[12],inactive
same,AC50,[13],74.8 µM (active)
same,outcome,[14],inactive
same,outcome,[15],inactive
same,AC50,[16],34 µM (active)
same,AC50,HGF (gene 3082),89.8 µM (active)
same,AC50,[17],31.2 µM (active)
Oc1ccc(C(c2ccc(O)cc2)(C(F)(F)F)C(F)(F)F)cc1,AC50,[1],81.7 µM (active)
same,AC50,[2],79.3 µM (active)
same,AC50,[3],80.1 µM (active)
same,AC50,[4],81.5 µM (active)
same,outcome,[5],inactive
same,outcome,[6],inactive
same,AC50,[7],92.5 µM (active)
same,outcome,[8],inactive
same,AC50,[9],89.6 µM (active)
same,AC50,[10],79.5 µM (active)
same,outcome,[11],inactive
same,outcome,[12],inactive
same,outcome,[13],inactive
same,AC50,[14],72.8 µM (active)
same,AC50,[15],83.5 µM (active)
same,AC50,[16],79.4 µM (active)
same,outcome,HGF (gene 3082),inactive
same,outcome,[17],inactive
COc1ccc(O)c(C(C)(C)C)c1,AC50,[1],66.4 µM (active)
same,outcome,[2],inactive
same,outcome,[3],inactive
same,outcome,[4],inactive
same,outcome,[5],inactive
same,outcome,[6],inactive
same,outcome,[7],inactive
same,outcome,[8],inactive
same,outcome,[9],inactive
same,outcome,[10],inactive
same,outcome,[11],inactive
same,outcome,[18],inactive
same,outcome,[12],inactive
same,outcome,[13],inactive
same,outcome,[14],inactive
same,outcome,[15],inactive
same,outcome,[16],inactive
same,outcome,HGF (gene 3082),inactive
same,outcome,[17],inactive
Nn1cnnc1,outcome,[1],inactive
same,outcome,[2],inactive
same,outcome,[3],inactive
same,outcome,[4],inactive
same,outcome,[5],inactive
same,outcome,[6],inactive
same,outcome,CYP3A5 (gene 1577),inactive
same,outcome,[7],inactive
same,outcome,[8],inactive
same,outcome,[9],inactive
same,outcome,[10],inactive
same,outcome,[11],inactive
same,outcome,[12],inactive
same,outcome,[13],inactive
same,outcome,[14],inactive
same,outcome,[15],inactive
same,outcome,[16],inactive
same,outcome,HGF (gene 3082),inactive
same,outcome,[17],inactive
C=CC(=O)NCNC(=O)C=C,outcome,[1],inactive
same,outcome,[2],inactive
same,outcome,[3],inactive
same,outcome,[4],inactive
same,outcome,[5],inactive
same,outcome,[6],inactive
same,outcome,CYP3A5 (gene 1577),inactive
same,AC50,[7],50 µM (active)
same,AC50,[8],24.6 µM (active)
same,outcome,[9],inactive
same,AC50,[10],12.7 µM (active)
same,outcome,[11],inactive
same,outcome,[18],inactive
same,outcome,[12],inactive
same,outcome,[13],inactive
same,outcome,[14],inactive
same,AC50,[15],15.6 µM (active)
same,outcome,[16],inactive
same,outcome,HGF (gene 3082),inactive
same,AC50,[17],50 µM (active)
